Source: PubChem
HP1b chromo inh: blocks HP1-beta chromodomain binding to methylated histone tails. Potency, µM (titrated, usually from 114 µM), actives largely listed as inhibitors. 390,000 tested, 0.56% active. P83916. AlphaScreen HP1-beta / biotin-H3K9me3 peptide binding. AID 540317; also: nearly all actives have a fitted effect of over 70% in size
Target sequence (P83916 whole entry, looked up): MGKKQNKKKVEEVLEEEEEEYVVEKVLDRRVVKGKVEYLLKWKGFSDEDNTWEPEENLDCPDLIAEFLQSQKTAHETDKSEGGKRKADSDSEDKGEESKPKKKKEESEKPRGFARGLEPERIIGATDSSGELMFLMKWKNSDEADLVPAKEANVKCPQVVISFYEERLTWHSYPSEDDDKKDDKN
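Compound inhibition of the preformed complex between 50 nM HP1-beta and 50 nM biotinylated H3K9me3 peptide was read by AlphaScreen. Buffer was PBS pH 7.4 with 0.01% Tween-20. Incubations ran 30 min at room temperature, with 10 ug/mL donor/acceptor beads.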
BAZ2B block: blocks human BAZ2B; AlphaScreen BAZ2B-H3K14Ac peptide displacement; Potency, µM (top dose mostly 114 µM), actives largely listed as inhibitors; 360,000 tested, 4.4% active; also: nearly all actives have a fitted effect of over 60% in size
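AlphaScreen luminescence quantifies BAZ2B engagement of H3K14Ac peptide; the protein and biotinylated peptide are both at 50 nM final, buffer PBS pH 7.4 with 0.01% Tween-20, all steps at room temperature.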
Six1-Eya2 inh: inhibitors of human Six1/Eya2 interaction. activity change, % (concentration not given with the values). AlphaScreen GST-Six1/His-Eya2 binding, biochemical; active compounds read low. AID 651725. Q15475+O00167. 360,000 tested, 0.56% active; in the data active = activity change below about -65%; inconclusive = mostly about -30% to -63%
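AlphaScreen luminescence read after one hour at 37 °C in darkness. Pin-transferred compounds met GST-Six1 and His-Eya2 protein (5X stock 250 nM/500 nM) plus glutathione donor and Ni-chelate acceptor beads (5X, 50 ug/mL).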
JMJD2A Tudor: JMJD2A Tudor domain (human) inhibition | Potency, µM (top dose mostly 114 µM), most hits filed as inhibitors | AlphaScreen JMJD2A-Tudor / H3K4me3 peptide binding | 390,000 tested, 4.4% active | AID 504339 | O75164; also: nearly all actives have a fitted effect of over 50% in size
CtBP-E1A inh: inhibitors of CtBP/E1A interaction | 340,000 tested, 0.49% active | AlphaScreen GST-E1A/His-CtBP binding, 1536-well; active compounds read low | activity change, % (concentration not given with the values); in the data active = activity change below about -65%; inconclusive = mostly about -30% to -63%
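Steps: dispense buffer (Tris pH 8.0, NaCl 300 mM, TCEP 1 mM, BSA, Tween 20); add 5X protein mix (GST-E1A, His-CtBP, 125 nM each); pin 23 nL compound; 2 h at 37 °C, dark; add 5X beads (50 ug/mL); 1 h; read.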
G9a block: blocks human histone lysine methyltransferase G9a; Q96KQ7; G9a H3K9 monomethylation, AlphaScreen, 2 h; Potency, µM (doses to about 102 µM), hits mostly inhibitors; 350,000 tested, 8.8% active; AID 504332; also: nearly all actives have a fitted effect of over 75% in size
Target sequence (Q96KQ7 913-1193 limits assumed): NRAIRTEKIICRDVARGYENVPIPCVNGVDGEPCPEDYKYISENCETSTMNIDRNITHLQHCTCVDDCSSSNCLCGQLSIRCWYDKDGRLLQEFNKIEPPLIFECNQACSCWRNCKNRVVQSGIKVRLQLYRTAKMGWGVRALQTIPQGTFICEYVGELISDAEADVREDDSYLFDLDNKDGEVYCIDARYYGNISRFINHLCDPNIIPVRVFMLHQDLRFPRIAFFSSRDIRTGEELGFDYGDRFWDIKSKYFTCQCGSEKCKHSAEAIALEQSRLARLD
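Using a bead-based AlphaScreen, monomethylated H3K9 product from 2 h room-temperature reactions (G9a 20 nM, peptide 500 nM, SAM 20 uM) was detected with 0.5 ug/mL rabbit anti-H3K9me1 antibody.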
Large screens that a line does not name were inactive. Shown are actives, neighbours in structure and some others; about 10% of the full set was active somewhere. Unless noted, calls follow the shape of the dose curve; as a rule, active = well fitted inhibition curve with a large enough effect; inconclusive = small, poorly fitted or top-dose-only effect; inactive = no such curve, though single readings can be large or run the other way.

Cc1ccccc1NC(=O)CSc1nc2c(c(=O)n(C)c(=O)n2C)n1C	G9a block 71µM
CN(C)NC1CCS(=O)(=O)C1 (stereo not drawn)	BAZ2B block inconclusive, JMJD2A Tudor inconclusive, G9a block 10µM
O=C(Nc1ccccc1Oc1cccnc1)C1CCCN(C/C=C/c2ccccc2)C1 (stereo not drawn)	none (no result: G9a block)
CCOCCCNC(=O)C1CCN(Cc2ccc(OCc3ccccc3)c(OC)c2)CC1	JMJD2A Tudor inconclusive, G9a block 50µM
COc1ccc(-n2c(=O)c3c4c(sc3n3c(=S)[nH]nc23)CCCC4)cc1	JMJD2A Tudor 56µM, G9a block inconclusive
Cc1cccc(C)c1NC(=O)Cn1nnc(C(=O)NCc2ccc(F)cc2)c1N	none (no result: Six1-Eya2 inh, CtBP-E1A inh)
CC1CCC(NC(=O)COC(=O)C2=NN(c3ccccc3)C(=O)CC2)CC1 (stereo not drawn)	G9a block inconclusive
COc1ccc(-n2ncc(C(=O)N3CCN(c4ccccn4)CC3)c2C2CCN(C(=O)OC(C)(C)C)CC2)cc1	none (no result: Six1-Eya2 inh, CtBP-E1A inh)
CCOC(=O)/C(=N\Nc1ccccc1)S(=O)(=O)c1ccccc1	JMJD2A Tudor inconclusive, G9a block inconclusive
CC(=O)Nc1ccc2nc(NC(=O)C(Cl)(Cl)Cl)sc2c1	G9a block 50.1µM
O=C(Cc1cccs1)NNC(=S)NCc1ccco1	G9a block 50µM
O=C(Nc1cccc2cccnc12)OCc1ccccc1	none (no result: BAZ2B block, Six1-Eya2 inh, CtBP-E1A inh, G9a block)
Cc1cc([N+](=O)[O-])ccc1N=Nc1c(N)[nH]n(-c2ccccc2)c1=O	HP1b chromo inh inconclusive, G9a block inconclusive
Cc1ccc(C(c2sc3ncnn3c2O)N2CCCCC2)cc1 (stereo not drawn)	none
CC(C)c1ccc(Nc2c(-c3ccccn3)nc3ccccn23)cc1	HP1b chromo inh inconclusive, BAZ2B block 22.4µM, JMJD2A Tudor 31.6µM, G9a block inconclusive (no result: Six1-Eya2 inh, CtBP-E1A inh)
c1ccc(Cc2ccc(OCCCNC3CCCC3)cc2)cc1	BAZ2B block 56.2µM, G9a block 12.6µM (no result: HP1b chromo inh, Six1-Eya2 inh, JMJD2A Tudor, CtBP-E1A inh)
COc1cccc(NC(=O)N2CCC(n3nnc4ccccc43)CC2)c1	none (no result: G9a block)
Cc1ccc(OCCOCCn2c(-c3ccc(Cl)cc3)nc3ccccc3c2=O)cc1	none (no result: Six1-Eya2 inh, CtBP-E1A inh)
O=c1c2ccccc2c(C=Nc2cccc(S(=O)(=O)NCc3ccco3)c2)c(O)n1-c1ccc(Cl)cn1	G9a block 28µM
C=CCOc1c(Br)cc(CNn2c(C)n[nH]c2=S)cc1OC	HP1b chromo inh inconclusive, JMJD2A Tudor 89µM, G9a block 11µM
Cc1ccccc1-c1nc(NC(=O)CSc2ncnc3sc4c(c23)CCCC4)ns1	none (no result: Six1-Eya2 inh, CtBP-E1A inh)
COc1ccc(C(=O)CN2CCN(CCN3C(=O)c4cccc5cccc(c45)C3=O)CC2)cc1	none (no result: BAZ2B block, G9a block)
COc1ccc(S(=O)(=O)Nc2ccc(-c3ccc4nncn4n3)cc2)c(OC)c1	HP1b chromo inh inconclusive, G9a block 10µM
O=C(c1ccncc1)N1CCC2(CC1)CCN(c1ccccn1)CC2	none (no result: HP1b chromo inh, BAZ2B block, Six1-Eya2 inh, JMJD2A Tudor, CtBP-E1A inh)
Cc1ccc2nc(-c3cccc(Br)c3)cc(C(=O)NC3CC3)c2c1	none (no result: G9a block)
NS(=O)(=O)c1ccc(Nc2nc3ccccc3nc2NS(=O)(=O)c2cccc([N+](=O)[O-])c2)cc1	BAZ2B block inconclusive, JMJD2A Tudor inconclusive, G9a block 31.6µM
COc1ccc(Nc2ccc3cc(S(=O)(=O)N4CCCC4)ccc3n2)cc1Cl	none (no result: Six1-Eya2 inh, CtBP-E1A inh)
CC(=O)c1cccc(NC(=S)NNC(=O)c2ccc(C)c([N+](=O)[O-])c2)c1	JMJD2A Tudor inconclusive, G9a block 20µM
COc1ccc(-n2nc(C(=O)NCC(=O)N3CCN(c4ccccc4OC)CC3)c3ccccc3c2=O)cc1OC	none
Cc1c(NC(=O)CSc2nc3ccc(Cl)cc3[nH]2)c(=O)n(-c2ccccc2)n1C	BAZ2B block inconclusive, G9a block 11µM
CCC12CC3CC(C1)CC(C(=O)NNC(N)=O)(C3)C2	none (no result: G9a block)
